Measurements published in the supplement of paper PMC11732987, “Enantioselective OTUD7B fragment discovery through chemoproteomics screening and high-throughput optimisation” (Communications Chemistry, 2025).

Tests used:
Assay in all cases: log2 ratio of Biotin-Ahx-Ub-VS probe labelling (fragment/DMSO); higher = less target engagement (more negative = stronger competition), active = hit call of the paper (q ≤ 0.05, log2 ratio ≤ -1)
Conditions in all cases: compound concentration: 200 uM; treatment time: 3 h
USP42 = target: T1, USP42 (UniProt Q9H9J4)
T1 sequence (whole entry): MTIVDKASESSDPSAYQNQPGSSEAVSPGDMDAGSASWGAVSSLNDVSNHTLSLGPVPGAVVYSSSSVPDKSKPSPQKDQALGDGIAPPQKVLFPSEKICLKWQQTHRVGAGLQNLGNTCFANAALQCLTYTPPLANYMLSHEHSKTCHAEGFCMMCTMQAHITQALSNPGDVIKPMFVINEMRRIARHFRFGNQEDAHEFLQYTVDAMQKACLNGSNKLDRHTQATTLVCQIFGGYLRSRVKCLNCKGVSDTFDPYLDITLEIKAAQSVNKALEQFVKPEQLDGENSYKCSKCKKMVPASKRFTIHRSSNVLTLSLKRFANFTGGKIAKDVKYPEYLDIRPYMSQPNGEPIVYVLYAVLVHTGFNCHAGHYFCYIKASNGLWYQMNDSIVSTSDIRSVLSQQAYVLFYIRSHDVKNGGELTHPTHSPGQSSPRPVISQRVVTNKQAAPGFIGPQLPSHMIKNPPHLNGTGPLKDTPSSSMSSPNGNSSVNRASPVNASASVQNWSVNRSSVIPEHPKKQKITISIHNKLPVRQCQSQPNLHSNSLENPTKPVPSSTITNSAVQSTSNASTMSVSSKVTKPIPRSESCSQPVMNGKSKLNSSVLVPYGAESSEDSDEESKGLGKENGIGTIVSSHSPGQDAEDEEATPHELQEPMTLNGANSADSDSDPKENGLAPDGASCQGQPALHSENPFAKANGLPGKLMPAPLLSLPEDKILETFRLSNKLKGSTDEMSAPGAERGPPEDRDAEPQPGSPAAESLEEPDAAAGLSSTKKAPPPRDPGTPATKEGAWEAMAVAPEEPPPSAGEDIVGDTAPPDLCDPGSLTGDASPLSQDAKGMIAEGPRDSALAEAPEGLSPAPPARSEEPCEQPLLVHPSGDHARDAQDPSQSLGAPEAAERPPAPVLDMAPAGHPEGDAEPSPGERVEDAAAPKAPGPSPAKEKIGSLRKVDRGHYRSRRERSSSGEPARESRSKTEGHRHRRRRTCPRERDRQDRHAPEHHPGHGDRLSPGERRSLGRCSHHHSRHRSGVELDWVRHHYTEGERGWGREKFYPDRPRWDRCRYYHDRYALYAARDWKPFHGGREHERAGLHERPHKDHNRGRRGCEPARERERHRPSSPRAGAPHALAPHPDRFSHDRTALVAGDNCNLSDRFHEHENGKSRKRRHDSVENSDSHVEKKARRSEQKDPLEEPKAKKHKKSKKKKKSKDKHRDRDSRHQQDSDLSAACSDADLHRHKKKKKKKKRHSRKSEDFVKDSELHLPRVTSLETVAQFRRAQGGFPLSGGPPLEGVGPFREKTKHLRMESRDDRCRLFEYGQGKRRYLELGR
How it was run: (§1)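 Triplicate samples of HEK293T lysate, 495 µg each, received fragment at 200 µM or vehicle for 3 h, followed by Biotin-Ahx-Ub-VS (0.5 µM final) for 1 h. After NeutrAvidin enrichment of labelled DUBs and LysC/trypsin digestion, peptides were run by diaPASEF LC-MS/MS. The values are average log2 fragment/vehicle ratios from global-median-normalised Spectronaut label-free quantities, tested by unpaired t-test on proteins having ≥2 unique peptides.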

USP46 = USP46 (UniProt P62068)
Sequence of USP46 (P62068 whole entry): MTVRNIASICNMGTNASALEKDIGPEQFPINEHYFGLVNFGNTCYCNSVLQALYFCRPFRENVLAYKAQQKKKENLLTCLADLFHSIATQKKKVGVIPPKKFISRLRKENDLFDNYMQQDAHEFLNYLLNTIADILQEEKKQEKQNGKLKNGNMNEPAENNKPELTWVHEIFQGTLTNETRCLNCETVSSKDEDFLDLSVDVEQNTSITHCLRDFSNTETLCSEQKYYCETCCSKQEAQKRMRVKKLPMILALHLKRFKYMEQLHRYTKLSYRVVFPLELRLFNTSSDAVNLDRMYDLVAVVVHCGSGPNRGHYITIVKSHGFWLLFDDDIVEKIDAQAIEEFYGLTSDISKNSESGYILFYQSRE
How it was run: as §1

USP47 = target: T2, USP47 (UniProt Q96K76)
T2 sequence (whole entry): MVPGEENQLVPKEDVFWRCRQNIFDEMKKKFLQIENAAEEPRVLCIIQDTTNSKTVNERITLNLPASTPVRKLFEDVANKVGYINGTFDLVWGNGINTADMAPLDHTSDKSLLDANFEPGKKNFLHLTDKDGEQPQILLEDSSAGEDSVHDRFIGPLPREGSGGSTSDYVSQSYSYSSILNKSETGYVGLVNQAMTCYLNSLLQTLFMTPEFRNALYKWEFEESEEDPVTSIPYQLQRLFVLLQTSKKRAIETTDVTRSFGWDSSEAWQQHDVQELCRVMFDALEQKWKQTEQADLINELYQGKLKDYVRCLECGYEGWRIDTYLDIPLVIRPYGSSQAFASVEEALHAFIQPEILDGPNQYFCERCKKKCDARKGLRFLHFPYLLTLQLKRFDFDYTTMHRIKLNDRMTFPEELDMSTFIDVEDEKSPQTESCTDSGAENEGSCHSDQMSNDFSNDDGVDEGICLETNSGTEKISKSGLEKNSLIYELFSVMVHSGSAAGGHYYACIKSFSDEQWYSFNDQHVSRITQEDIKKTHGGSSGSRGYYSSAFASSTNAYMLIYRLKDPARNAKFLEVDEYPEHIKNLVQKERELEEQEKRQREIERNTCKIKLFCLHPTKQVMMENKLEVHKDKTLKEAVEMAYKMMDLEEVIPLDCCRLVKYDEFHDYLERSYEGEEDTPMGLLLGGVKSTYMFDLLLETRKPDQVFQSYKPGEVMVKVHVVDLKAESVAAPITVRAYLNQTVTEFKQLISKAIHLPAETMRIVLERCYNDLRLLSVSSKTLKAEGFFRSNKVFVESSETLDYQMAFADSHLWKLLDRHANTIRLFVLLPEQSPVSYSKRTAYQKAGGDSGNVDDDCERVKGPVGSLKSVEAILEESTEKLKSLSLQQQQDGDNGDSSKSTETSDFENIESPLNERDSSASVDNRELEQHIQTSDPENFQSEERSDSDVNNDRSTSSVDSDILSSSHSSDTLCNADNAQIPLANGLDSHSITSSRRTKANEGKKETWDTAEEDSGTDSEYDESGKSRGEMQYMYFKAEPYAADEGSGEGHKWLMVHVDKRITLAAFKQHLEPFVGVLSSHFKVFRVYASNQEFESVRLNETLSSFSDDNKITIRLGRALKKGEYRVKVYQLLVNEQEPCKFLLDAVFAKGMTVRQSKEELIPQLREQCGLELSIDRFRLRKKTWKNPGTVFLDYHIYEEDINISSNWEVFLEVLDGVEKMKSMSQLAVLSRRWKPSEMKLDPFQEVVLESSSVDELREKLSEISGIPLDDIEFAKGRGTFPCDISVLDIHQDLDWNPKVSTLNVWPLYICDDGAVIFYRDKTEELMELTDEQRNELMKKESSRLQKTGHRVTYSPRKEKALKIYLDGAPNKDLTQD
How it was run: as §1

USP48 = target: T3, USP48 (UniProt Q86UV5)
T3 sequence (whole entry): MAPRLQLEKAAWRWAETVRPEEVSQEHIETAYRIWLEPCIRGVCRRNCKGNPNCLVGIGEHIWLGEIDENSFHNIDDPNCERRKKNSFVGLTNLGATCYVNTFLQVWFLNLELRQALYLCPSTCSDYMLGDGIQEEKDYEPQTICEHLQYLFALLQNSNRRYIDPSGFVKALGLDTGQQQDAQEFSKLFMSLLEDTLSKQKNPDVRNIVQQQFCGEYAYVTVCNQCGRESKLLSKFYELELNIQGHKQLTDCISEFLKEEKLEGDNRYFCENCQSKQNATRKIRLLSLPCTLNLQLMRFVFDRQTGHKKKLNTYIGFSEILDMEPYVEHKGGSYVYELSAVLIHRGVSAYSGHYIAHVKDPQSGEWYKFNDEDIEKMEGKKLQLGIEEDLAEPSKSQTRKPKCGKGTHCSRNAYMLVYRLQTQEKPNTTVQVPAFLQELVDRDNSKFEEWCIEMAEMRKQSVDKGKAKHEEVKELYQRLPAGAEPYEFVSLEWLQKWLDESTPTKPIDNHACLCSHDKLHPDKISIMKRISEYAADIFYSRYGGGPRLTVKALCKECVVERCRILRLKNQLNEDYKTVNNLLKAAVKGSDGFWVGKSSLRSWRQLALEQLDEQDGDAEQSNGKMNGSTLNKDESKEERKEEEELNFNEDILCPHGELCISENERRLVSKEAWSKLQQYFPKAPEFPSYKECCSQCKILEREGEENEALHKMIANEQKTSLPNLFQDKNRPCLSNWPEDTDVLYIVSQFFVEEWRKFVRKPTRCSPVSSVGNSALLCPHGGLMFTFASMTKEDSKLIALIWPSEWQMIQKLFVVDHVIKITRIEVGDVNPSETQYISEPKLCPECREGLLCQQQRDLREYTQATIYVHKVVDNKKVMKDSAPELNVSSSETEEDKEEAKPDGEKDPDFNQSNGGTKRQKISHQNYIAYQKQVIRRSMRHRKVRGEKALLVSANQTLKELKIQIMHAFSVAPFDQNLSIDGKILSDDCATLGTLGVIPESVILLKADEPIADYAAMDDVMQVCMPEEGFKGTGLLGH
How it was run: as §1

USP5 = target: T4, USP5 (UniProt P45974)
T4 sequence (whole entry): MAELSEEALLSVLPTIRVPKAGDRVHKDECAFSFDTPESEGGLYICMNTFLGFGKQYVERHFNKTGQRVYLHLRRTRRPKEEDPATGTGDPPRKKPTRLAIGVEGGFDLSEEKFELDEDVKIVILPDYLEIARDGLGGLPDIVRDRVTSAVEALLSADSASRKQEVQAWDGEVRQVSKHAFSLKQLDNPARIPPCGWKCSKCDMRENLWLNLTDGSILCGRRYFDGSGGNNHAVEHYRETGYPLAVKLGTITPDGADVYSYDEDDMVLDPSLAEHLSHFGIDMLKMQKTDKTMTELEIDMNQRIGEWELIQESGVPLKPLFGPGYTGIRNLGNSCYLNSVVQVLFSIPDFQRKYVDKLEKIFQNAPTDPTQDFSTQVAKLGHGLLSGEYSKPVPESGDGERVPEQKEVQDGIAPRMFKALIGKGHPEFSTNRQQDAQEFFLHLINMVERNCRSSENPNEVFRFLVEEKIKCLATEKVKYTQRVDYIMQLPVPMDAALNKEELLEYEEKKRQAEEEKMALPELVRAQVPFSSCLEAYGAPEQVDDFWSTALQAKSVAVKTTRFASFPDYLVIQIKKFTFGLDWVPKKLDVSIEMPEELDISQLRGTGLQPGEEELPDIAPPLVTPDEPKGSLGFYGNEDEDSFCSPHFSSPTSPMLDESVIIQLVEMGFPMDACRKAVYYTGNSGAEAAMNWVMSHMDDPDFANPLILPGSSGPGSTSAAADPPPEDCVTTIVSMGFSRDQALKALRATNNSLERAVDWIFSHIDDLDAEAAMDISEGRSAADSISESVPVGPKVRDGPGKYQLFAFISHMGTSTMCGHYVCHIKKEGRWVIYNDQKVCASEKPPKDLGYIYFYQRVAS
How it was run: as §1

USP54 = USP54 (UniProt Q70EL1)
How it was run: as §1

USP7 = USP7 (UniProt Q93009)
Sequence of USP7 (Q93009 whole entry, looked up): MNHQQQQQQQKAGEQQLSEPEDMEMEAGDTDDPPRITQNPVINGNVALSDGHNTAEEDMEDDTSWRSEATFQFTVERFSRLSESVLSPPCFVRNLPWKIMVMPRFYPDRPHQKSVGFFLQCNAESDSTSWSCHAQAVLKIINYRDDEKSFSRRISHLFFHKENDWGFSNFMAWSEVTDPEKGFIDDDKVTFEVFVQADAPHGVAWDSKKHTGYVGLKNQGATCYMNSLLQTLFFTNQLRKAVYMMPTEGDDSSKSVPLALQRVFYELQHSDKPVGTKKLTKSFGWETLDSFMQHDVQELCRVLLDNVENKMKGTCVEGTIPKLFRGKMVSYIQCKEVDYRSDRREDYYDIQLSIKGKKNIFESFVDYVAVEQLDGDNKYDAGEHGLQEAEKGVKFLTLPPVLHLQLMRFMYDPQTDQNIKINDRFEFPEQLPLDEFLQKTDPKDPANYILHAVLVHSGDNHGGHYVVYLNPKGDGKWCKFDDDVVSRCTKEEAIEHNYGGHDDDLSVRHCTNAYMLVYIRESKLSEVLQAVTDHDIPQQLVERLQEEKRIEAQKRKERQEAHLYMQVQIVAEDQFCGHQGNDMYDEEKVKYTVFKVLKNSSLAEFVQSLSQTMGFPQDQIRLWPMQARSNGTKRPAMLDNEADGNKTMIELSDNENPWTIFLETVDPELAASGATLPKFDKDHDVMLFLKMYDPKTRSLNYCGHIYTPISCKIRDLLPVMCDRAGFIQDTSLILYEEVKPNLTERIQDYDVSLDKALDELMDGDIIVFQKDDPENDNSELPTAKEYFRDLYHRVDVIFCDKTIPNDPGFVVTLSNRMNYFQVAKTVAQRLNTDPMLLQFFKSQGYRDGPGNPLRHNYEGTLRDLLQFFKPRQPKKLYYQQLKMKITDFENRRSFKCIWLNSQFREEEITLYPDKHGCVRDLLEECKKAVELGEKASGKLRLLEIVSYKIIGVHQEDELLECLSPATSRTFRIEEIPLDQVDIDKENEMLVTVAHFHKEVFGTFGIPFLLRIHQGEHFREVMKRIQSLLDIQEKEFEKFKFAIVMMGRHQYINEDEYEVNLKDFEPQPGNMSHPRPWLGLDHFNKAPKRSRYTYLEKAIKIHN
How it was run: as §1

USP8 = target: T5, USP8 (UniProt P40818)
T5 sequence (whole entry): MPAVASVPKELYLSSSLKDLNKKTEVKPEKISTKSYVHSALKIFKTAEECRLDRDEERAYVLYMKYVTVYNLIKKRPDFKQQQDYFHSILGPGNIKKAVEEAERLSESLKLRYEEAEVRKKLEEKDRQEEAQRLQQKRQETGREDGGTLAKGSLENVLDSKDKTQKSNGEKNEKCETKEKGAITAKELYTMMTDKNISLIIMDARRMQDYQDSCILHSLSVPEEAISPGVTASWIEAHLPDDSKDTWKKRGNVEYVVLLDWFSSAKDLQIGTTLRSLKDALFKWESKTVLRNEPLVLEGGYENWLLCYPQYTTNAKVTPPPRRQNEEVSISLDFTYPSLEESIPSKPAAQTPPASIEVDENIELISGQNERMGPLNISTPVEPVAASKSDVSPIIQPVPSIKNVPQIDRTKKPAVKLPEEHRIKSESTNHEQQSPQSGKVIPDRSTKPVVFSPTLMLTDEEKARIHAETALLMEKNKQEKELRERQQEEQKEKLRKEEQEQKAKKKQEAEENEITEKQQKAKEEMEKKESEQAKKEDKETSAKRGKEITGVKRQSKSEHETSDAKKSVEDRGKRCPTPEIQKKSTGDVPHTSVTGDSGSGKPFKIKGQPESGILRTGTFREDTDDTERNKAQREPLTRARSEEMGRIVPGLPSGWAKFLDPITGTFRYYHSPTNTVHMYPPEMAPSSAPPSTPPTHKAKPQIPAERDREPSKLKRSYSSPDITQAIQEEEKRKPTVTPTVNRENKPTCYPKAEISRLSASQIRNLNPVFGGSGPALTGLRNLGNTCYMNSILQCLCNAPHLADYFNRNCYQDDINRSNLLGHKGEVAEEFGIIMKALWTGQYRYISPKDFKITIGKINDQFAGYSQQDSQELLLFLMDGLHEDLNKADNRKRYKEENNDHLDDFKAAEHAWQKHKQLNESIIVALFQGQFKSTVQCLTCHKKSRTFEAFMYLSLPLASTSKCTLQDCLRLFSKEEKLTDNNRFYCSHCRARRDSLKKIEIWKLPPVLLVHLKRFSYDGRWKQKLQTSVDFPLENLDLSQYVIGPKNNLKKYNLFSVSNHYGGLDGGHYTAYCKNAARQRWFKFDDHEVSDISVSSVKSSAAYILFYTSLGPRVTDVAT
How it was run: as §1

USP9X = USP9X (UniProt Q93008)
Sequence of USP9X (Q93008 whole entry): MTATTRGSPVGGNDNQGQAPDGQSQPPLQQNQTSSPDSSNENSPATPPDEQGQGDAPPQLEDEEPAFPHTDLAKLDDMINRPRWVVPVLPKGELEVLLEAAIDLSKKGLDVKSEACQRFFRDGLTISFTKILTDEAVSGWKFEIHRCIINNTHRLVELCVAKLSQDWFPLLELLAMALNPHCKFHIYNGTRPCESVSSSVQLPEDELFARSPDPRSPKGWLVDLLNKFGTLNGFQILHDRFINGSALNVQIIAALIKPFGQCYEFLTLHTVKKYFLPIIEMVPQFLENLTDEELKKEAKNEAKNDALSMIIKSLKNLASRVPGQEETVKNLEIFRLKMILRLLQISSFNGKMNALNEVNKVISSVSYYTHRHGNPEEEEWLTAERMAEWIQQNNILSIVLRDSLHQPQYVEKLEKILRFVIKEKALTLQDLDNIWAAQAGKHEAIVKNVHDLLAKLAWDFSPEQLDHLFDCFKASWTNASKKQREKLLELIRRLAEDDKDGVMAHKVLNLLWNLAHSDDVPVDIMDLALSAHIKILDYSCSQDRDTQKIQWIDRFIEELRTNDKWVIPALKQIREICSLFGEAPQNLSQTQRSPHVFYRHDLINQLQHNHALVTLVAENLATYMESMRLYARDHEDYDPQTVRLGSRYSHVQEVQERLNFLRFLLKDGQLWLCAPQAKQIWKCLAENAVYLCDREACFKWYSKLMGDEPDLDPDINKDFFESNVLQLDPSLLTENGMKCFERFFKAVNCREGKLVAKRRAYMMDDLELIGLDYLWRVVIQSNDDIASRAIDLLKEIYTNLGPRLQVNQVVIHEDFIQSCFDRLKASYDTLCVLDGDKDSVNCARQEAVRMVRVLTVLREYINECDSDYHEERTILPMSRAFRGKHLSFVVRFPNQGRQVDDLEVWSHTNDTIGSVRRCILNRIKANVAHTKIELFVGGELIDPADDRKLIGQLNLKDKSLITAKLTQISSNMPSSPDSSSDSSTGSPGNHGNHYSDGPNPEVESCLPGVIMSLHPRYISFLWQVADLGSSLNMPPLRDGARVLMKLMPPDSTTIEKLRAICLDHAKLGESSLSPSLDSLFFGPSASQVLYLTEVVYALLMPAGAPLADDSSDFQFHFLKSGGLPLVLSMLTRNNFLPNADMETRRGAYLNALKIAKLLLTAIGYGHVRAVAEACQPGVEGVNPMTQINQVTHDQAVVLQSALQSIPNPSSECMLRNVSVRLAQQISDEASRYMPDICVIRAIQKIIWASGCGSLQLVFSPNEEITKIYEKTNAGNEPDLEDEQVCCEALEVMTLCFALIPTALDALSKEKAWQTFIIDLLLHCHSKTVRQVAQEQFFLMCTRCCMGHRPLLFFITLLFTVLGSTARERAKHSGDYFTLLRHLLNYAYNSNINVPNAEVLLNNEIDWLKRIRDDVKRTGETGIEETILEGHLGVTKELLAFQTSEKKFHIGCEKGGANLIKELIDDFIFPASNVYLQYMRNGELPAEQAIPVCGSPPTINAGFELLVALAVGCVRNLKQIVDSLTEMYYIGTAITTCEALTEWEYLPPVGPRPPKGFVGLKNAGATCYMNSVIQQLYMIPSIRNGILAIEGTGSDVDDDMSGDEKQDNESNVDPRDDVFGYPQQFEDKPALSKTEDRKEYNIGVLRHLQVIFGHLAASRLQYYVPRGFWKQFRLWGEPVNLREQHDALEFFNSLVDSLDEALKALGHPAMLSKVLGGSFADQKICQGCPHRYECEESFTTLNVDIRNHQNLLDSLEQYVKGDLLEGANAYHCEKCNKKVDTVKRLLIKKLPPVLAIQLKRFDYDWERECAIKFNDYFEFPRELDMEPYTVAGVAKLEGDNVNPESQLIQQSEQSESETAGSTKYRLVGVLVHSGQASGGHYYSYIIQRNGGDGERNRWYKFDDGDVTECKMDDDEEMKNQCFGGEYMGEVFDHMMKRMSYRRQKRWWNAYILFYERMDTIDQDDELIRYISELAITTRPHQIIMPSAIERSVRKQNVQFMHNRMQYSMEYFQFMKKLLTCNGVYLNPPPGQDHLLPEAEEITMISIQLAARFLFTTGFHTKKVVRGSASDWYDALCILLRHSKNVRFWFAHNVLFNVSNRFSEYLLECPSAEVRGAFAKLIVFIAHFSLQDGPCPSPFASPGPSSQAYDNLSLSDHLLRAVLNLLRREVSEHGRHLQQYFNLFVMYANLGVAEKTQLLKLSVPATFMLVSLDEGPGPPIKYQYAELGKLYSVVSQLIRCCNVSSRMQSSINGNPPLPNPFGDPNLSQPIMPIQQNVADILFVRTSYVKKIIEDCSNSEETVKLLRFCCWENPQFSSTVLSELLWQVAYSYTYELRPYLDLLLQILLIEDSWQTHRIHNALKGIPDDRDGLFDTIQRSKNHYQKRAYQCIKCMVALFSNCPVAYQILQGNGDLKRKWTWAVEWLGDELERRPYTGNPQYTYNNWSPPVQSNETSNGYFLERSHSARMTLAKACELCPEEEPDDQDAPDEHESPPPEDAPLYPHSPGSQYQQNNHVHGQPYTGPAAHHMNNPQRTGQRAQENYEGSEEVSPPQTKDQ
How it was run: as §1

UniProt O00487 = target: UniProt O00487
Sequence of UniProt O00487 (O00487 whole entry): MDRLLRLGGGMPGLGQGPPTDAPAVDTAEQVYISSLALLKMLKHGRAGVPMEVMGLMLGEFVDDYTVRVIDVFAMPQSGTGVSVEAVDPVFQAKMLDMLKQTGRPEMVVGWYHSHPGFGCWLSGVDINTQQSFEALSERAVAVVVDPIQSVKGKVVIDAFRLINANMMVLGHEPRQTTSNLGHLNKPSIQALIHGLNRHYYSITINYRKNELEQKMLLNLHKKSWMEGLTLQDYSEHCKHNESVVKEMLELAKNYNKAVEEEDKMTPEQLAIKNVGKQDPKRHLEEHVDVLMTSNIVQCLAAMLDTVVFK
How it was run: as §1

Measured: log2 ratio of Biotin-Ahx-Ub-VS probe labelling

O=C(CCl)NCC(=O)N1CCCC1
inactive: USP42 0.103 | USP46 0.0751 | USP47 0.107 | USP48 -0.00296 | USP5 0.205 | USP54 0.812 | USP7 -0.0345 | USP8 -0.434 | USP9X -0.168 | UniProt O00487 -0.0526
